Screens (PubChem BioAssay)
Giardia killer – Giardia lamblia killing. activity change, % at 7.66 µM, hits read low. 0.15% of 340,000 active. Giardia lamblia trophozoite viability. AID 540267; in the data active = activity change below about -80%; inconclusive = between about -30% and that limit;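 also: parasites exposed to compound for two days anaerobically before the ATP read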
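Anaerobic 48 hrs incubation at 37 deg C of 100 trophozoites/well with test compounds; ATPLite 1-Step luminescence, 15-30 min RT, reports cellular ATP as viability.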
HT1080NT lethal – kills 2HG-producing HT-1080-NT fibrosarcoma cells. AID 686970. Potency, µM (doses to about 46.1 µM), hits mostly cytotoxic. 1.6% of 360,000 active. HT-1080-NT fibrosarcoma viability, CellTiter-Glo ATP luminescence, 48 h;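 also: NT is the 2HG producing partner of a matched IDH1 knockdown line; nearly all actives have a fitted effect of over 55% in size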
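HT-1080-NT fibrosarcoma cells (2HG-overproducing), 750 cells/well in RPMI with 5% FBS, dosed after 2 h and incubated 48 h at 37C. CellTiter-Glo luminescence normalized to DMSO and no-cell wells; concentration-response curves fitted and classed.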
IL1B secr inh – blocks inflammasome-driven IL-1 beta release; THP-1 LPS/ATP IL-1B secretion, AlphaLISA, 16 h; hits give low values; activity change, % at 57.5 µM; 4.7% of 360,000 active; AID 743279; in the data active = activity change below about -50%; inconclusive = mostly about -30% to -49%
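THP-1 cells pretreated 1 hr with compounds (up to 57.5 uM final), then stimulated with LPS (250 ng/mL final) plus ATP (1.25 mM final); secreted IL-1B measured by AlphaLISA after 16 hr, decreased signal indicating inhibition.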
HT1080 IDH1KD tx – kills HT-1080 cells with IDH1 knockdown; Potency, µM (titrated, usually from 46.1 µM), usual class: cytotoxic; 2% of 360,000 active; HT-1080 IDH1 knockdown viability, ATP luminescence, 48 h; AID 686971
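IDH1KD HT-1080 cells, 750/well, RPMI + 5% FBS; compound pinned after 2 h settling; 48 h, 37 °C; CellTiter-Glo luminescence; % activity normalised to DMSO and no-cell wells; curves fitted, classed by r2 and efficacy.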
TGFb SMAD3 inh – inhibitors of TGF-b signaling | 1.2% of 410,000 active | Potency, µM (series often up to 46.1 µM), hits mostly inhibitors | AID 588855 | HepG2 CAGA-GFP TGF-b/SMAD3 reporter, GFP fluorescence, 18 h; TGF-beta stimulated, 500 pg/mL final; also: nearly all actives have a fitted effect of over 65% in size
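Inhibition was scored as loss of TGF-beta-induced (500 pg/mL final, 18 hours, 37 degrees C) GFP in HEPG2 cells carrying a CAGA-GFP reporter, in DMEM with 1% FBS. Well GFP was summed per cell; Activity was normalised to unstimulated and stimulated DMSO wells, then concentration-response fitting.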
HepG2 tox – kills HepG2 cells in TGF-b inhibitor counter-screen; HepG2 CAGA-GFP viability, ATP luminescence, 18 h; Potency, µM (titrated, usually from 46.1 µM), hits mostly cytotoxic; 0.76% of 410,000 active
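HepG2 CAGA-GFP cells (1000/well, DMEM with 1% FBS) received compound, then TGF-beta at 500 pg/mL final, and were incubated 18 hours at 37 degrees C. Viability was read by CellTiter-Glo luminescence. Media-only wells were set as complete cell-killing and DMSO as no toxicity.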
Each line names hits and unclear results; the compound was inactive in the other large screens. Sampled rows, rich in hits. Any-hit rate of the full collection: about 6.5%. Unless noted, calls follow the shape of the dose curve; as a rule, active = well fitted curve in the direction sought with a large enough effect; inconclusive = small, poorly fitted or top-dose-only effect, or another doubt; inactive = no such curve, though single readings can be large; an effect the other way counts as inactive or inconclusive.

C[C@]12CC[C@@H]3c4ccc(O)cc4CC[C@H]3[C@@H]1CC[C@@H]2O	HT1080NT lethal inconclusive, HT1080 IDH1KD tx inconclusive
Cc1ccc(NC(=O)C2CCC(CNS(=O)(=O)c3ccc4c(c3)CCCC(=O)N4)CC2)c(C)c1 (stereo unspecified)	none (no result: Giardia killer, HT1080NT lethal, IL1B secr inh, HT1080 IDH1KD tx)
O=C(c1ccc(N2CN(C(=O)c3ccco3)c3nc4ccccc4nc32)cc1)N1CCOCC1	HT1080NT lethal inconclusive, IL1B secr inh -59
N#C/C(=C\c1ccccc1[N+](=O)[O-])C(=O)NC1CCCCC1	Giardia killer inconclusive, HT1080NT lethal inconclusive, IL1B secr inh -72, HT1080 IDH1KD tx 18µM
Cn1c(=O)[nH]c(=O)c2c1nc(CN1CCN(c3cccc(Cl)c3)CC1)n2CCCc1ccccc1	TGFb SMAD3 inh inconclusive
Cc1ccc(C(=O)Nc2nc(-c3ccco3)c(-c3ccco3)s2)o1	IL1B secr inh -57
COc1ccc(NC(=O)c2csc3c2CCCCC3)c(OC)c1	IL1B secr inh -174.7
COc1ccc(N2CC(C(=O)Nc3cc(C(F)(F)F)ccc3N3CCCC3)CC2=O)c(OC)c1 (stereo unspecified)	HT1080NT lethal 21µM, HT1080 IDH1KD tx 21µM
COc1ccc(NC2CCCN(C(=O)CCN3CCOCC3)C2)cc1 (stereo unspecified)	none
Cc1ccccc1C(=O)N1CCN=C1SCc1ccc([N+](=O)[O-])cc1	IL1B secr inh -77
CN(C)CCC1(C2=CCCC2)CC/C(=C/c2ccc(Cl)cc2)C1=O (stereo unspecified)	HT1080NT lethal inconclusive, IL1B secr inh -111, HT1080 IDH1KD tx inconclusive
COc1ccc(N2CCN(c3ncnc4scc(-c5ccccc5)c34)CC2)cc1	HT1080NT lethal inconclusive, IL1B secr inh inconclusive, HT1080 IDH1KD tx inconclusive, TGFb SMAD3 inh inconclusive
CN(CC1CCN(CCc2cccc(C(F)(F)F)c2)CC1)C(=O)c1ccc(F)cc1F	IL1B secr inh -51, TGFb SMAD3 inh inconclusive
C#CCOCCOCCOCCNc1nc(N2CCN(C(=O)CCCCCCCCCCNC(=O)[C@H](CCCCN)n3cc(CCO)nn3)CC2)nc(N2CCN(C(=O)CCCCCCCCCCNC(=O)[C@H](CCCN=C(N)N)n3cc(C[C@@H](C)CC)nn3)CC2)n1	HT1080NT lethal inconclusive, IL1B secr inh -98, HT1080 IDH1KD tx inconclusive, TGFb SMAD3 inh inconclusive
CC(=O)Oc1ccc2nonc2c1OC(C)=O	none (no result: HT1080NT lethal, IL1B secr inh, HT1080 IDH1KD tx)
Cc1c(C(=O)OC2CCCCC2)[nH]c2c1C(=O)CC(c1ccccc1)C2 (stereo unspecified)	none (no result: Giardia killer, HT1080NT lethal, IL1B secr inh, HT1080 IDH1KD tx)
Nc1nc(N)c(-c2cccc(C(F)(F)F)c2)c(Cc2cccc(C(F)(F)F)c2)n1	HT1080NT lethal inconclusive, IL1B secr inh -81, HT1080 IDH1KD tx 4.6µM, TGFb SMAD3 inh inconclusive, HepG2 tox 8.9µM
COc1ccc(C(=O)COC(=O)c2ccc(OC)c(OC)c2)cc1OC	none
COc1ccc(-c2ccc(/C=C(\NC(=O)c3ccccc3)C(=O)N3CCOCC3)o2)cc1	IL1B secr inh -57
CC(=NCCCN(C)C)C1=C(O)c2ccccc2C1=O	none
COc1ccc2nc(N/C(N)=N/C(=S)Nc3c(C)cccc3C)nc(C)c2c1	IL1B secr inh -63, TGFb SMAD3 inh inconclusive
CC1=C(C(=O)Nc2ccccc2)C(c2ccc(F)cc2)n2nc(SCc3cc(C)ccc3C)nc2N1 (stereo unspecified)	none (no result: Giardia killer, HT1080NT lethal, IL1B secr inh, HT1080 IDH1KD tx)
COc1cc(F)ccc1CN1CCC(C(=O)Nc2ccc(Oc3ccccc3)nc2)CC1	HT1080NT lethal inconclusive, IL1B secr inh -81, HT1080 IDH1KD tx 21µM
CCOc1ccc2nc(N/C(N)=N/C(=S)Nc3cccc(C)c3)nc(C)c2c1	IL1B secr inh inconclusive
O=[N+]([O-])c1ccc(Sc2nnnn2-c2ccccc2)c(Cl)c1	HT1080NT lethal 8.91µM, HT1080 IDH1KD tx 10µM
Oc1ccc(-c2nnc(SCC3CCCCC3)o2)cc1	HepG2 tox 11µM
CC[C@]12c3[nH]c4ccc(Cl)cc4c3CCN1C(=O)[C@@H](CC(=O)NCc1ccc(OC)c(OC)c1)C[C@@H]2C(=O)N1CCN(C(=O)C2CC2)CC1	none
COc1ccc(CNCC(O)(c2ccc(F)cc2)c2ccc(F)cc2)cc1	HT1080NT lethal inconclusive, IL1B secr inh -89, HT1080 IDH1KD tx inconclusive
COCCCNC(=O)c1ccc(CS(=O)(=O)c2cccc(C(F)(F)F)c2)o1	none
O=c1cc(N2CCCCC2)c(-c2ccccc2)nn1Cc1ccc(F)cc1	TGFb SMAD3 inh inconclusive
CC(Sc1nc(N)cc(=O)[nH]1)C(=O)NC1CCCCC1 (stereo unspecified)	none
Cc1nn(C)c(C)c1S(=O)(=O)N(CC(=O)N1CCc2ccccc21)c1ccc(C(C)C)cc1	none
C[C@H]1c2cccc(O)c2C(O)=C2C(=O)[C@]3(O)C(O)=C(C(N)=O)C(=O)[C@@H](N(C)C)C3[C@@H](O)C21 (stereo partly specified)	HT1080NT lethal inconclusive, HT1080 IDH1KD tx 23.1µM
CC1CCCCN1S(=O)(=O)c1ccc(N(C(=O)c2cnccn2)C(C(=O)NC2CCCC2)c2cccs2)cc1 (stereo unspecified)	none
CC(OC(=O)c1ccc([N+](=O)[O-])o1)C(=O)NC1CCCCC1C (stereo unspecified)	Giardia killer inconclusive
CNC(=S)N(C1=NCC(c2ccc([N+](=O)[O-])cc2)S1)c1ccccc1 (stereo unspecified)	none
COc1ccccc1CNC(=O)C1CCCN(c2nnc(C)c3c(C)n(-c4ccccc4)nc23)C1 (stereo unspecified)	TGFb SMAD3 inh inconclusive (no result: Giardia killer, HT1080NT lethal, IL1B secr inh, HT1080 IDH1KD tx)
CCCN1CCN(CCCNC(=O)c2cc3c(Cl)nc4ccccc4c3s2)CC1	TGFb SMAD3 inh inconclusive, HepG2 tox 13µM (no result: Giardia killer, HT1080NT lethal, IL1B secr inh, HT1080 IDH1KD tx)
CC(C)(C)c1csc(NC(=O)Cc2cccs2)n1	none
O=C(Nc1ccccc1)N1CCN(c2cccc(C(F)(F)F)c2)CC1	IL1B secr inh -50
CC[N+](CC)(CC)CC(=O)Nc1ccc(SC(F)F)cc1	IL1B secr inh -96, HT1080 IDH1KD tx inconclusive
Cc1ccc2oc(=O)c(/C=C(\O)c3ccco3)nc2c1	TGFb SMAD3 inh inconclusive (no result: IL1B secr inh)
CCN(CC)C(=S)NC(=O)c1ccc(OC)c(Br)c1	none
N#Cc1c(N2CCN(C(=O)c3ccco3)CC2)nc(-c2ccccc2)c2c1CCCC2	HT1080NT lethal inconclusive, IL1B secr inh -52, HT1080 IDH1KD tx inconclusive, TGFb SMAD3 inh inconclusive
Oc1ccc(N2CCN(C(=S)NCCc3ccccc3)CC2)cc1	HT1080NT lethal inconclusive, HT1080 IDH1KD tx 3.66µM
CCOc1cccc(N(C(=O)C2COc3ccccc3O2)C(C(=O)NC2CCCCC2)c2ccc(O)cc2)c1 (stereo unspecified)	none
Cc1ccc(S(=O)(=O)N2CCC(C(=O)OCC(=O)N3CC(C)CC(C)C3)CC2)cc1C (stereo unspecified)	none
CCOc1ccccc1N1CCN(C(=O)c2cc3ccccc3cc2OC)CC1	HT1080NT lethal inconclusive, HT1080 IDH1KD tx 5.2µM
COc1ccc(C(C(=O)NCc2ccccc2)n2c(=O)c(-c3ccco3)nc3ccccc32)cc1 (stereo unspecified)	HT1080NT lethal inconclusive, HT1080 IDH1KD tx 20.6µM (no result: Giardia killer, TGFb SMAD3 inh, HepG2 tox)
C=CCN(CC=C)C(=S)NC(=O)c1ccc(OC)c(Br)c1	HT1080NT lethal inconclusive, HT1080 IDH1KD tx 3.2µM
COc1ccccc1CNC(=O)C/C(C)=N/NC(=O)Cc1ccc(OC)c(OC)c1	none
